Records with an inconclusive call do not appear. Activity calls are given as the source filed them. Unless noted, calls come from the whole dose curve.
Columns and labels:
[1] = qHTS for Inhibitors of the Functional Ribonucleoprotein Complex (vRNP) of Lassa (LASV) Arenavirus: LASV Primary Screen - GLuc reporter signal (AID 1347082; calls by dose curve; tested in HEK293 reporter line; note: nearly all actives have a fitted effect of over 60% in size)
[2] = qHTS for Inhibitors of the Functional Ribonucleoprotein Complex (vRNP) of Lassa (LASV) Arenavirus: Viability assay - alamar blue signal for LASV Primary Screen (AID 1347083; calls by dose curve; tested in HEK293 reporter line; note: nearly all actives have a fitted effect of over 80% in size)
[3] = qHTS for Inhibitors of the Functional Ribonucleoprotein Complex (vRNP) of Lymphocytic Choriomeningitis Arenaviruses (LCMV): Viability assay - alamar blue signal for LCMV Primary Screen (AID 1347085; calls by dose curve; tested in HEK293 reporter line; note: nearly all actives have a fitted effect of over 80% in size)
[4] = target: Nucleoprotein (Lymphocytic choriomeningitis virus (strain Armstrong)) (UniProt P09992); assay: qHTS for Inhibitors of the Functional Ribonucleoprotein Complex (vRNP) of Lymphocytic Choriomeningitis Arenaviruses (LCMV): LCMV Primary Screen - GLuc reporter signal (AID 1347086); note: nearly all actives have a fitted effect of over 70% in size
Nucleoprotein (Lymphocytic choriomeningitis virus (strain Armstrong)), sequence (P09992 whole entry, looked up): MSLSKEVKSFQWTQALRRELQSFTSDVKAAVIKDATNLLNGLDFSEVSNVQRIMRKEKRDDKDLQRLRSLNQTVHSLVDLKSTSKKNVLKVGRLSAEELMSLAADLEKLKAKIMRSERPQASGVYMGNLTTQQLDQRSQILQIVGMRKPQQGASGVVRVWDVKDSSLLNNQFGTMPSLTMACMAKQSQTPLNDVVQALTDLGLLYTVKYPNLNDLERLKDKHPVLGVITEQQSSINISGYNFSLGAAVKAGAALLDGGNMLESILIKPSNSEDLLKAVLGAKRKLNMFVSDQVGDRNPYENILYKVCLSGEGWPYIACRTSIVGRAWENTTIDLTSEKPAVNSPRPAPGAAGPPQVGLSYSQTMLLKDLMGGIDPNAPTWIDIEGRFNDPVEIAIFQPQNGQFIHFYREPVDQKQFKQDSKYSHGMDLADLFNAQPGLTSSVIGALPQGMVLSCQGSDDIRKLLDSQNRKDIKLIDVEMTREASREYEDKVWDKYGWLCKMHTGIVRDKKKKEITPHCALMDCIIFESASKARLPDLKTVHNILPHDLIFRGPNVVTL
% is set by controls: 0 for no effect and ±100 for the full control effect.
Note: series mostly up to about 57 µM.

CO/N=C(/C(=O)N[C@@H]1C(=O)N2C(C(=O)[O-])=C(C[n+]3ccn4ncccc43)CS[C@H]12)c1nsc(N)n1
inactive: Potency [1] | Potency [2] | Potency [3] | Potency [4]

NC(N)=NC(=O)Cc1c(Cl)cccc1Cl
inactive: Potency [1] | Potency [2] | Potency [3] | Potency [4]

C[N+](C)(C)CCCCCC[N+](C)(C)C
inactive: Potency [1] | Potency [2] | Potency [3] | Potency [4]

COc1ccccc1OCC1CNC(=O)O1 (configuration not stated)
inactive: Potency [1] | Potency [2] | Potency [3] | Potency [4]

c1ccc2sc(SN3CCOCC3)nc2c1
inactive: Potency [1] | Potency [2] | Potency [3] | Potency [4]

CC(C)(C)CC(C)(C)c1ccc(O)c(-n2nc3ccccc3n2)c1
inactive: Potency [1] | Potency [2] | Potency [3] | Potency [4]

CCS(=O)(=O)c1ccc(OC)c(C(=O)OC)c1
inactive: Potency [1] | Potency [2] | Potency [3] | Potency [4]

CC1CN(c2cc3c(cc2F)c(=O)c(C(=O)O)cn3-c2ccc(F)cc2F)CCN1 (configuration not stated)
inactive: activity change, negative = inhibition [1] 7.88% [at 5.82 µM] | activity change, negative = reduced viability [2] 9.98% [at 5.82 µM] | activity change, negative = lower viability [3] 2.49% [at 5.82 µM] | activity change, negative = inhibition [4] -0.151% [at 5.82 µM]

NC/C=C/C(=O)O
inactive: Potency [1] | Potency [2] | Potency [3] | Potency [4]

CCCCCC(C)N (configuration not stated)
inactive: Potency [1] | Potency [2] | Potency [3] | Potency [4]

CC(C)=CCC/C(C)=C/CC/C(C)=C/CCC(=O)OC/C=C(\C)CCC=C(C)C
inactive: Potency [1] | Potency [2] | Potency [3] | Potency [4]

COc1ccc2cc1Oc1cc3c(cc1OC)CC[N+](C)(C)[C@H]3Cc1ccc(cc1)Oc1c(OC)c(OC)cc3c1[C@@H](C2)[N+](C)(C)CC3
inactive: Potency [1] | Potency [2] | Potency [3] | Potency [4]

CC(COc1ccccc1)NN (configuration not stated)
inactive: Potency [1] | Potency [2] | Potency [3] | Potency [4]

O=C(O)Cc1ccc(OCCNC[C@H](O)c2ccccc2)cc1
inactive: Potency [1] | Potency [2] | Potency [3] | Potency [4]

CCCCC(CC)CNC(=O)CC(C)OC(=O)CCC(=O)O (configuration not stated)
inactive: Potency [1] | Potency [2] | Potency [3] | Potency [4]

N#CSCC(=O)O
inactive: Potency [1] | Potency [2] | Potency [3] | Potency [4]

O=C(O)CCC(=O)O
inactive: Potency [1] | Potency [2] | Potency [3] | Potency [4]

Cc1ccc(C(C)C)c(O)c1
inactive: Potency [1] | Potency [2] | Potency [3] | Potency [4]

C=CCN1C[C@H](C(=O)N(CCCN(C)C)C(=O)NCC)C[C@@H]2c3cccc4[nH]cc(c34)C[C@H]21
inactive: Potency [1] | Potency [2] | Potency [3] | Potency [4]

COc1cc(C(=O)OC(COCCC(C)C)CN2CCOCC2)cc(OC)c1OC (configuration not stated)
inactive: Potency [1] | Potency [2] | Potency [3] | Potency [4]

CC(C)(C)NCC(O)COc1ccccc1OCC1CCCO1 (configuration not stated)
inactive: Potency [1] | Potency [2] | Potency [3] | Potency [4]

CCCCCCCCCCCCCCCCCC(=O)OCC(O)CO (configuration not stated)
inactive: Potency [1] | Potency [2] | Potency [3] | Potency [4]

O=S(=O)(O)c1ccc(O)cc1
inactive: Potency [1] | Potency [2] | Potency [3] | Potency [4]

NCCNCCNCCNCCN
inactive: activity change, negative = inhibition [1] -3.37% [at 11.5 µM] | activity change, negative = reduced viability [2] 1.27% [at 11.5 µM] | activity change, negative = lower viability [3] 2.19% [at 11.5 µM] | activity change, negative = inhibition [4] -1.94% [at 11.5 µM]

CN1CCN(CC(=O)N2c3ccccc3C(=O)Nc3cccnc32)CC1
inactive: Potency [1] | Potency [2] | Potency [3] | Potency [4]

CCCCCCCCCCCCSCCOCCO
inactive: Potency [1] | Potency [2] | Potency [3] | Potency [4]

Oc1ccccc1-c1nnco1
inactive: Potency [1] | Potency [2] | Potency [3] | Potency [4]

CC(=O)O[C@]1(C(C)=O)CC[C@H]2[C@@H]3C[C@H](C)C4=CC(=O)CC[C@]4(C)[C@H]3CC[C@@]21C
inactive: Potency [1] | Potency [2] | Potency [3] | Potency [4]

O=C(O)Cc1csc(-c2ccc(Cl)cc2)n1
inactive: Potency [1] | Potency [2] | Potency [3] | Potency [4]

CC(C)(C)c1cc(C=O)cc(C(C)(C)C)c1O
inactive: Potency [1] | Potency [2] | Potency [3] | Potency [4]

CC(=O)N/N=C/c1ccc([N+](=O)[O-])o1
inactive: Potency [1] | Potency [2] | Potency [3] | Potency [4]

C=CCc1ccc(O)c(OC)c1
inactive: Potency [1] | Potency [2] | Potency [3] | Potency [4]

CCCCC(O)/C=C(C)/C=C/C=C/C(=O)N1CCCC1=O (configuration not stated)
inactive: Potency [1] | Potency [2] | Potency [3] | Potency [4]

COCCCN1CCC(NC(=O)c2cc(Cl)c(N)c3c2OCC3)CC1
inactive: Potency [1] | Potency [2] | Potency [3] | Potency [4]

O=C(NC(Cc1cc(=O)[nH]c2ccccc12)C(=O)O)c1ccc(Cl)cc1 (configuration not stated)
inactive: Potency [1] | Potency [2] | Potency [3] | Potency [4]

CCOC(=O)c1ccc(O)cc1
inactive: Potency [1] | Potency [2] | Potency [3] | Potency [4]

NC(=O)c1cccnc1
inactive: Potency [1] | Potency [2] | Potency [3] | Potency [4]

CCN1CCCC1CN (configuration not stated)
inactive: Potency [1] | Potency [2] | Potency [3] | Potency [4]

Nc1ncnc2c1ncn2Cc1c(F)cccc1Cl
inactive: Potency [1] | Potency [2] | Potency [3] | Potency [4]

CC(C(=O)O)c1ccc(/C=C2\CCCCC2=O)cc1 (configuration not stated)
inactive: Potency [1] | Potency [2] | Potency [3] | Potency [4]

Cc1ccc(O)c2ncccc12
inactive: Potency [1] | Potency [2] | Potency [3] | Potency [4]

Cc1cc(O)c2c(O)c3c(O)cccc3cc2c1
inactive: Potency [1] | Potency [2] | Potency [3] | Potency [4]

CCCCCCCC(=O)[O-].CCCCCCCC(=O)[O-].[Zn+2]
inactive: Potency [1] | Potency [2] | Potency [3] | Potency [4]

CC1(C)O[C@@H]2C[C@H]3[C@@H]4CCC5=CC(=O)C=C[C@]5(C)[C@@]4(F)[C@@H](O)C[C@]3(C)[C@]2(C(=O)CO)O1
inactive: Potency [1] | Potency [2] | Potency [3] | Potency [4]

CC(=O)Nc1ccccc1
inactive: Potency [1] | Potency [2] | Potency [3] | Potency [4]

COc1ccc(/C=N/NC(=O)c2ccncc2)cc1OC
inactive: Potency [1] | Potency [2] | Potency [3] | Potency [4]

OC[C@H]1O[C@@H](n2cnc3c2NC=NC[C@H]3O)C[C@@H]1O
inactive: Potency [1] | Potency [2] | Potency [3] | Potency [4]

CN1CCN(N)CC1
inactive: Potency [1] | Potency [2] | Potency [3] | Potency [4]

Cc1c(F)c(N2CCNC(C)C2)cc2c1c(=O)c(C(=O)O)cn2C1CC1 (configuration not stated)
inactive: Potency [1] | Potency [2] | Potency [3] | Potency [4]

O=C(CCCl)NCc1ccccc1
inactive: Potency [1] | Potency [2] | Potency [3] | Potency [4]

Cc1ccccc1N1CCN(CCc2nnc3n2CCCC3)CC1
inactive: Potency [1] | Potency [2] | Potency [3] | Potency [4]

NCC(=O)CCC(=O)O
inactive: Potency [1] | Potency [2] | Potency [3] | Potency [4]

COc1cc(C=O)ccc1O
inactive: Potency [1] | Potency [2] | Potency [3] | Potency [4]

COc1cc(OC)c(C(=O)CCCN2CCCC2)c(OC)c1
inactive: Potency [1] | Potency [2] | Potency [3] | Potency [4]

CO[C@@H]1[C@@H](OC(N)=O)[C@@H](O)[C@H](Oc2ccc3c(O)c(NC(=O)c4ccc(O)c(CC=C(C)C)c4)c(=O)oc3c2C)OC1(C)C
inactive: Potency [1] | Potency [2] | Potency [3] | Potency [4]

CN(C)CCOC(=O)COc1ccc(Cl)cc1
inactive: Potency [1] | Potency [2] | Potency [3] | Potency [4]

CCS(=O)(=O)CCn1c([N+](=O)[O-])cnc1C
inactive: Potency [1] | Potency [2] | Potency [3] | Potency [4]

O=C1CC(c2ccc(Cl)cc2)CC(=O)N1
inactive: Potency [1] | Potency [2] | Potency [3] | Potency [4]

CCCCCCCC/C=C/C(=O)O
inactive: Potency [1] | Potency [2] | Potency [3] | Potency [4]

Nc1ccc(/C=C/c2ccc(N)cc2S(=O)(=O)O)c(S(=O)(=O)O)c1
inactive: activity change, negative = inhibition [1] -2.51% [at 0.757 µM] | activity change, negative = reduced viability [2] 3.69% [at 0.757 µM] | activity change, negative = lower viability [3] 0.0811% [at 0.757 µM] | activity change, negative = inhibition [4] 15.6% [at 0.757 µM]

COc1cc(/C=C/C(=O)O[C@H]2CC[C@]34C[C@]35CC[C@]3(C)[C@@H]([C@H](C)CCC=C(C)C)CC[C@@]3(C)[C@@H]5CC[C@H]4C2(C)C)ccc1O
inactive: Potency [1] | Potency [2] | Potency [3] | Potency [4]

OCc1cccnc1
inactive: Potency [1] | Potency [2] | Potency [3] | Potency [4]

NS(=O)(=O)c1cc2c(cc1Cl)NC(CC1CCCC1)NS2(=O)=O (configuration not stated)
inactive: Potency [1] | Potency [2] | Potency [3] | Potency [4]

CCC(Cc1c(I)cc(I)c(N)c1I)C(=O)O (configuration not stated)
inactive: Potency [1] | Potency [2] | Potency [3] | Potency [4]

CCN1CCCC1CNC(=O)c1cc(S(=O)(=O)CC)c(N)cc1OC (configuration not stated)
inactive: Potency [1] | Potency [2] | Potency [3] | Potency [4]

CCCC(=O)Nc1ccc(O)c(C(C)=O)c1
inactive: Potency [1] | Potency [2] | Potency [3] | Potency [4]

O=C(O)c1c(O)c(-c2ccccc2)nc2ccccc12
inactive: Potency [1] | Potency [2] | Potency [3] | Potency [4]

CC(C)(C(=O)c1cccnc1)c1cccnc1
inactive: Potency [1] | Potency [2] | Potency [3] | Potency [4]

O=C(O)CCCC[P+](c1ccccc1)(c1ccccc1)c1ccccc1
inactive: Potency [1] | Potency [2] | Potency [3] | Potency [4]

CC[C@H](C)[C@H](N)C(=O)O
inactive: Potency [1] | Potency [2] | Potency [3] | Potency [4]

CC[C@]12CCCN3CCc4c(n(c5ccccc45)[C@@](O)(C(=O)OC)C1)[C@@H]32
inactive: Potency [1] | Potency [2] | Potency [3] | Potency [4]

O=C(O)/C=C\C(=O)O
inactive: Potency [1] | Potency [2] | Potency [3] | Potency [4]

CCN(CC)C(=O)/C(C#N)=C/c1cc(O)c(O)c([N+](=O)[O-])c1
inactive: Potency [1] | Potency [2] | Potency [3] | Potency [4]

From PubChem BioAssay (NCATS)
